This is an account of results in PubChem BioAssay AID651598 (Sanford-Burnham Center for Chemical Genomics, 2012).

Usually inhibition stands for the percentage by which the read-out fell short of the control.

“And” between values parts separate entries of the source, which are not always exact repeats. Equal values may be shown once.

The experiment deals with C-X-C chemokine receptor type 6 (Homo sapiens) (UniProt O00574). Briefly: APJ beta-arrestin recruitment blockade alongside CXCR6 – cell-based, DiscoveRx, panel, CHO-K1, counter-screen for CXCR6 antagonist project, SAR follow-up (AID 651598). Particulars: CHO-K1 PathHunter beta-arrestin luminescence, antagonist mode; run 2, at 80 µM (top of the series). (In general: Activated receptors often draw arrestin, which recruitment assays turn into a signal.)
Sequence of C-X-C chemokine receptor type 6 (Homo sapiens) (O00574 whole entry, looked up): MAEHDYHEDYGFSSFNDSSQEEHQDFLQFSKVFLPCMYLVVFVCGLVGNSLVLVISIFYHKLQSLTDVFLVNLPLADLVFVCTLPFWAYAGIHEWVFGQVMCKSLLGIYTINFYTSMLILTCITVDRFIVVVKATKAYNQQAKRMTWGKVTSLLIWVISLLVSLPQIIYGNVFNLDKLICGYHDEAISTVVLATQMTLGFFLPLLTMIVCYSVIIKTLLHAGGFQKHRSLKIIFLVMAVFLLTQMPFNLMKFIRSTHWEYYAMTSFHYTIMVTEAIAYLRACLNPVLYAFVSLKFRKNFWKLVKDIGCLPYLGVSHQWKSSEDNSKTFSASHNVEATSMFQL
In the case of `COc1cc(C(=O)NC2CC3CCCC(C2)N3CC(=O)Nc2ccccc2)cc(OC)c1OC` (stereo not drawn), the inhibition was 88.2% and 52.1% and 24.9%.
In the case of `COc1cc(C(=O)NC2CCN(CC(=O)Nc3ccccc3)CC2)cc(OC)c1OC`, the inhibition was 25.1%.
On to `COc1cc(C(=O)NC2CC3CCC(C2)N3CC(=O)Nc2ccccc2)cc(OC)c1OC` (stereo not drawn), for which the inhibition was 48.5% and 18.7%.
